From PubChem BioAssay (Tox21) come the findings set out here.

Inconclusive results are not listed. A number with no mark means an inactive call. Active and inactive are the calls of the source. Calls come from the whole dose curve; as a rule, active = well fitted activation curve with a large enough effect in the repeat runs; inconclusive = weak or mixed curves; inactive = no such curve, though single readings can be large or run the other way.
% is set by controls: 0 for no effect and ±100 for the full control effect.

The nature of the test: qHTS assay for small molecules that induce genotoxicity in human embryonic kidney cells expressing luciferase-tagged ATAD5 (AID 651632). Note: nearly all actives have a fitted effect of over 15% in size. As to conditions: HEK293T ATAD5-luciferase induction, 16 h; series mostly up to 83.3 µM; activation: at the top concentration. The text has this: U.S. Tox21 Program National Center for Advancing Translational Sciences [NCATS] NIH Chemical Genomics Center [NCGC] U.S. Environmental Protection Agency [EPA] National Institutes of Environmental Health Sciences [NIEHS] National Toxicology Program [NTP] U.S. Food and Drug Administration [FDA] Tox21 Assay Overview: As cancer cells divide rapidly and during every cell division they need to duplicate their genome by DNA replication. The failure to do so results in the cancer cell death. Based on this concept, many chemotherapeutic agents were developed but have limitations such as low efficacy and severe side effects etc. A new cell based assay was developed to find the compounds that effectively block DNA replication either by directly damaging DNA or by inhibiting other cellular mechanisms. Enhanced Level of Genome Instability Gene 1 (ELG1; human ATAD5) protein levels increase in response to various types of DNA damage. Using a luciferase reporter-gene tagged with ATAD5, a cell-based assay [developed by Kyungjae Myung, NHGRI, NIH] was used to measure the induction of ATAD5 in human embryonic kidney cells (HEK293T). So, increase in luciferase activity can be used to identify the compounds that cause genetic stress.
Tox21 Assay Protocol Summary: For genotoxicity screening, 2,000 cells in 5 uL/well were dispensed into white, solid-bottom 1536-well plates using a Multidrop Combi (Thermo Scientific) dispenser. Following transfer of 23 nL compound or DMSO vehicle by a pin tool, the plates were incubated 16 hr at 37C and 5% CO2. 5 ul Amplite (AAT Bioquest, Inc.) was then added to each plate and following 30 min incubation at room temperature, luciferase activity was quantified on a ViewLux CCD-based plate reader.
For orientation: In qHTS, concentration-response curves come from the screen itself.
As to `NC(=O)OCCCc1ccccc1`, the “activation” value is 1.53%. For `CC(O)CCl` (stereo not given), the “activation” value is -2.44%.

Regarding `COc1ccc(CN2CCNCC2)c(OC)c1OC`, the “activation” value was -2.53% [at 39.1 µM]. Still for that read-out and setting: next, `C[C@]12C=CC(=O)C=C1CC[C@@H]1[C@@H]2CC[C@@]2(C)[C@H]1CC[C@]2(C)O`: -5.24%. For `CC(C)(C)c1cc(O)ccc1O`, the compound was classed as inactive. As to `CON(C)C(=O)Nc1ccc(Br)cc1`, the “activation” value was 3.31%.

Take `O=C(O)c1c(Cl)ccc2cc(Cl)cnc12`: the “activation” value was 1.2%.

As for `O=C/C=C/c1ccco1`, the “activation” value is 3.08%.

As to `CCN(CCO)CCO`, the “activation” value was 3.02%.

For the compound `CC(C)(N)Cc1ccc(Cl)cc1`, the “activation” value was -4.2%.

In the case of `O=C1CCCCC1Cl` (stereo not given), the “activation” value is 3.63% [at 95.3 µM]. With `O=C(NC(O)C(Cl)(Cl)Cl)NC(O)C(Cl)(Cl)Cl` (stereo not given), the “activation” value was 3.71%.

With `COc1ccc2c(C(=O)c3ccc(Cl)cc3)c(C)n(CC(=O)O)c2c1`, the “activation” value was 1.67%. In the case of `COP(=O)(O)OC`, the “activation” value was -1.45% [at 95.3 µM]. Take `NC(=O)CS(=O)C(c1ccccc1)c1ccccc1` (stereo not given): the “activation” value is -1.18%. In the case of `BrCc1ccc(Br)cc1`, the “activation” value was 2.76%. As to `CC[C@H](O)C(C[C@H](C)N(C)C)(c1ccccc1)c1ccccc1`, the “activation” value was -2.47% [at 95.3 µM]. For the compound `CCCCCCCCSC(=O)Oc1cc(Cl)nnc1-c1ccccc1`, the “activation” value is -2.91%.

Consider `N[C@@H]1C[C@H]1c1ccccc1`, for which the “activation” value is -2.47%.

Regarding `CC(C)(C1CCC(O)CC1)C1CCC(O)CC1` (stereo not given), the “activation” value was -0.563%. For `Clc1cc2c(cc1Cl)Oc1cc(Cl)c(Cl)cc1O2`, the activation was 0.775% [at 0.33 µM]. In the case of `C[N+]1(C)CCCCC1`, the “activation” value was 1.68%. For `BrCC1CO1` (stereo not given), the “activation” value was 2.86% [at 95.3 µM]. Regarding `CCNc1nc(Cl)nc(NC(C)(C)C)n1`, the “activation” value was 3.98%. In the case of `Cc1ccc2cc(C)ccc2c1`, the “activation” value was -0.737%.

On to `Clc1ccc(C(Cl)(Cl)Cl)cn1`, for which the “activation” value is -1.95%. `CCCCOC(C)=O`: the “activation” value is -0.42% [at 95.3 µM]. For `CCCCCCCCBr`, the “activation” value is 1.23%. For the compound `CCNc1nc(NCC)nc(SC)n1`, the “activation” value is 2.83%. For the compound `Oc1ccc(Cc2ccc(O)cc2)cc1`, the “activation” value was 2.52% [at 95.3 µM].

Turning to `COC1=CC(=O)O[C@@H](/C=C/c2ccccc2)C1`, the “activation” value was 1.94% [at 95.3 µM]. Regarding `NNC(N)=O`, the “activation” value is -3.16% [at 95.3 µM]. For `NCCOS(=O)(=O)O`, the “activation” value was 2.92%. As to `BrCCc1ccccc1`, the “activation” value is -0.833% [at 95.3 µM]. The same measure, in the same setting: the value for `Cl/C=C/CCl` was 1.64% [at 95.3 µM]; that for `CCOC(=O)CCl` was -0.629%. As to `CCC1(CC)C(=O)C=CNC1=O`, the “activation” value is -0.62%.

Regarding `Brc1c(Br)c(Br)c(Br)c(Br)c1Br`, the activation is 2.71% [at 8.08 µM]. Turning to `CCOC(=O)COc1ccc(Cl)cc1Cl`, the “activation” value is 1.62%. As to `C=CC=O`, the “activation” value was 0.905% [at 95.3 µM].
